The text below walks through data of PubChem BioAssay (EPA / NIEHS).

Structures are written as SMILES. Values joined by “and” are separate entries in the source; they are usually repeats but may differ in a detail not shown here. Equal values may be shown once. Inconclusive results are not listed. Active and inactive are the calls of the source. How the source made its calls, unless noted: active means hit-call score of the fitted dose curve at least 0.9, where 1 is the maximum; inconclusive means response in the unintended direction; inactive means score below 0.9.

Test [1] can be described thus: CEETOX_H295R_OHPREG_noMTC: CeeTox H295R High-throughput Steroidogenesis Assay for OH-Pregnenolone (OHPREG), maximum tolerated concentration (MTC) filtered results only (AID 2283912; active means hit-call score of the fitted dose curve at least 0.9, where 1 is the maximum; inactive means score below 0.9). As to conditions: actives raise or lower the signal. How it is done: CEETOX_H295R is a cell-based, multiplexed-readout assay that uses H295R, a human adrenal gland cell line, with measurements taken at 48 hours after chemical dosing in a 96-well plate.CEETOX_H295R_OHPREG_noMTC is one of 12 assay component(s) measured or calculated from the CEETOX_H295R assay (11 hormones and 1 viability assay). It is designed to make measurements of hormone induction, a form of inducible reporter, as detected with absorbance signals by HPLC-MS-MS technology. The concentrations for these components have not been pre-filtered for the maximum tolerated concentration (MTC) based on the MTT assay (_noMTC).Data from the assay component CEETOX_H295R_OHPREG_noMTC was analyzed into 1 assay endpoint. This assay endpoint, CEETOX_H295R_OHPREG_noMTC, was analyzed with bidirectional fitting relative to DMSO as the negative control and baseline of activity. Using a type of inducible reporter, gain or loss-of-signal activity using HPLC-MS-MS was used to understand synthesis of 17alpha-hydroxypregnenolone in H295R cell line at 48hr of chemical exposure, without filtering concentrations for maximum tolerated concentration (MTC). To generalize the intended target to other relatable targets, this assay endpoint is annotated to the steroid hormone intended target family, where the subfamily is progestagens.
Cell culture and media preparation procedures were conducted in accordance with OECD Test No. 456 guidelines, with minor modifications. H295R cells (ATCC CRL-2128) were expanded for 5 passages and frozen in batches in liquid nitrogen. Prior to the steroidogenesis assay, H295R cells were thawed and passed at least 4 times. The maximum passage was 10. Cells were maintained in a 1:1 mixture of DMEM/F12 supplemented with 5ml/L ITS+ Premix (BD Bioscience) and 12.5 ml/L Nu-Serum (BD Bioscience). After seeding cells into 96-well plates at 50-60% confluency, cells were allowed to adhere overnight. Prior to chemical testing, culture medium was replaced with 175 uL medium containing 10 uM forskolin to stimulate steroidogenesis for 48 hours. Following prestimulation, forskolin medium was replaced with medium containing test chemical solubilized in DMSO (ensuring a final concentration of 0.1% DMSO). […] For steroid quantification, media samples were shipped to OpAns, LLC (Durham, NC) on dry ice, and samples were thawed to room temperature prior to liquid-liquid extraction. […] Steroid hormones were separated by HPLC, eluted using a reverse phase C18 gradient with electrospray positive ionization, followed by quantification by tandem mass spectrometry (MS/MS). Data were acquired on a MassHunter Workstation Acquisition version B03.01 (Agilent Technologies, Inc.) and processed using MassHunter Quantitative Analysis for QQQ. Accuracy was determined for each hormone analyte from 3 standards to determine upper and lower limits of quantification (ULOQ and LLOQ, respectively) using a 7-point standard curve. Precision and accuracy of the extraction and quantification methods were calculated as the percent relative standard deviation (%RSD) of the spiked standards and percent spiked standard recovered, respectively. The goal was to achieve 100% accuracy (i.e., recover all spiked-in standard at quantification with minimal loss during run time) and good precision (i.e., have %RSD <15% to ensure reproducibility). Test medium was removed following chemical exposure, and cell viability was evaluated in the same wells by MTT. […]

The nature of test [2]: CEETOX_H295R_OHPROG_noMTC: CeeTox H295R High-throughput Steroidogenesis Assay for OH-Progesterone (OHPROG), maximum tolerated concentration (MTC) filtered results only (AID 2283914; active means hit-call score of the fitted dose curve at least 0.9, where 1 is the maximum; inactive means score below 0.9). The conditions noted are these: actives raise or lower the signal. In outline:
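Medium hormone measured by reverse-phase C18 HPLC with positive electrospray MS/MS after MTBE liquid-liquid extraction. Cells had 48 h forskolin (10 uM) prestimulation, then 48 h chemical dosing. Gain or loss of signal fitted relative to DMSO baseline.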

For test [3], the system named is Sodium/Iodide Symporter (NIS), SLC5A5 (gene 6528). The experiment in a line: CPHEA_Stoker_NIS_Inhibition_RAIU: CPHEA's Radioactive Iodide Uptake (RAIU) Assay for Sodium/Iodide Symporter (NIS) Inhibition, Stoker and Laws Labs (AID 2283841). An outline of the steps: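 hNIS-HEK293T-EPA cells incubated 2 h at room temperature with compound (0.001–100 uM, 0.5% DMSO) and 329 pM final 125I in HBSS/10 mM HEPES, pH 7.4. Intracellular 125I counted; normalised to DMSO maximal uptake, triplicate, three biological replicates.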

For test [4], the target named is human Thyroid hormone Receptor alpha (TRa), THRA (gene 7067) (UniProt P10827). The experiment in a line: ATG_hTRa_XSP2: Attagene TRANS-FACTORIAL Multi-Species (XSP2) HepG2 Assay for human Thyroid hormone Receptor alpha (TRa) (AID 2283838). In outline: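 Gain-of-signal in reporter mRNA, relative to DMSO, after 24 h dosing of transfected HepG2; quantitation by RT-PCR fragment analysis on capillary electrophoresis.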
Chain of human Thyroid hormone Receptor alpha (TRa), THRA (gene 7067) (P10827 whole entry, looked up, the tested form may be a part): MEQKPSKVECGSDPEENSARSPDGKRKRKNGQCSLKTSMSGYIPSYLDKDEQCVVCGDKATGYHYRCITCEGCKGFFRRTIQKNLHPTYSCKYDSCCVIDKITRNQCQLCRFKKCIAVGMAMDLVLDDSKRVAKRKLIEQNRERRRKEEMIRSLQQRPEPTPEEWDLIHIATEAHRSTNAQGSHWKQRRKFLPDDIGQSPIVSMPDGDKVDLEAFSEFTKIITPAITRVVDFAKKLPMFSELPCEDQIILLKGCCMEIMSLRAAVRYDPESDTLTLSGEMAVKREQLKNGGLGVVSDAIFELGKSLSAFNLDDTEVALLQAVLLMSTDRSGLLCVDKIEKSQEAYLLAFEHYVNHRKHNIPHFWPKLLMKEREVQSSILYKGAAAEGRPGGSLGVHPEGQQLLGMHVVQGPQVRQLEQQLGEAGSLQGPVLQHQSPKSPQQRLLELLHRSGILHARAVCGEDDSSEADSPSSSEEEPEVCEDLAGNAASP

Test [5] deals with frog Thyroid hormone Receptor alpha (TRa), thra-a (gene 397942) (UniProt P15204). The test can be described thus: ATG_frTRa_XSP2: Attagene TRANS-FACTORIAL Multi-Species (XSP2) HepG2 Assay for frog Thyroid hormone Receptor alpha (TRa) (AID 2283839).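 Further: AC50 reflects induction of frog TRa-driven reporter mRNA above DMSO baseline.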 As for the experimental part: ATG_XSP2_multi-species_TRANS is a cell-based, multiplexed assay created by modifying the existing Attagene TRANS-FACTORIAL system to include a panel of nuclear receptors from some or all the following species: human (Homo sapiens), mouse (Mus musculus), frog (Xenopus laevis), zebrafish (Danio rerio), chicken (Gallus gallus), and turtle (Chrysemys picta). The ECOTOX-FACTORIAL format uses HepG2, a human liver cell line, with measurements taken at 24 hours after chemical dosing in a 24-well plate. Xsp2 included 3 nM 6-alpha-fluorotestosterone and 1.5 nM norgestrel to stimulate the androgen receptor.ATG_frTRa_XSP2 is one of 29 assay components measured or calculated from the ATG_XSP2_multi-species_TRANS assay. It is designed to make measurements of mRNA induction, a form of inducible reporter, as detected with fluorescence intensity signals by Reverse transcription polymerase chain reaction (RT-PCR) and Capillary electrophoresis technology.The assay endpoint ATG_frTRa_XSP2 was analyzed in the positive analysis fitting direction relative to DMSO as the negative control and baseline of activity. Using a type of inducible reporter, measures of mRNA for gain-of-signal activity can be used to understand the reporter gene at the transcription factor-level as they relate to the gene TR. Furthermore, this assay endpoint can be referred to as a primary readout, because this assay has produced multiple assay endpoints where this one serves a reporter gene function. To generalize the intended target to other relatable targets, this assay endpoint is annotated to the nuclear receptor intended target family, where the subfamily is non-steroidal.
Chain of frog Thyroid hormone Receptor alpha (TRa), thra-a (gene 397942) (P15204 whole entry, looked up): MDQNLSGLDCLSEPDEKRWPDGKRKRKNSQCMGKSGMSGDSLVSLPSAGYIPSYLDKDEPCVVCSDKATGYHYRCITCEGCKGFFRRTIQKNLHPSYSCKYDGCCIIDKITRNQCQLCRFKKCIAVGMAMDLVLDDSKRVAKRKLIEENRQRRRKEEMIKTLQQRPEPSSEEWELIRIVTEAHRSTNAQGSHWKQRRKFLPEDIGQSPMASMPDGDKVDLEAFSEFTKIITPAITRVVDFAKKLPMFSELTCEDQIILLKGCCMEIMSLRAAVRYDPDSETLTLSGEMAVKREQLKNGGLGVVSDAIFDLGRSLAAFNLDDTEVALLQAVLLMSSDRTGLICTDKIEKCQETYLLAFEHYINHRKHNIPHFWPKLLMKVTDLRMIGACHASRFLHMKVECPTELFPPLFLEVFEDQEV
Human liver HepG2 cells are transiently transfected with multiple reporter transcription units (MRTUs) in 6-well plates using FuGene 6 reagent (Roche; 3 ml FuGene/1 mg DNA). The MRTU constructs are regulated by a cis-regulating element (promoter). […] A major difference between the CIS and TRANS system is that in CIS activities of endogenous TFs are measured, whereas the TRANS assay evaluates changes in activities of exogenous, chimeric NR-Gal4 proteins. […] At the end of 24 hour incubation, total RNA was isolated using TriZol reagent (Invitrogen). The isolated RNA is then reverse-transcribed using oligo(dT) primer and Mo-MLV reverse transcriptase (Invitrogen) with DNAse I (Ambion) treatment for 30 min. The one-tenth of the produced cDNA was amplified by PCR using Taq DNA polymerase (Invitrogen) and two reporter sequence-specific primers. The PCR products were fluorescently labeled by primer extension with 6-arboxyfluorescein (6-FAM) 5'-labeled reporter sequence-specific primer (2 min at 95 C, 20 s at 68 C and 10 min at 72 C) and these products were digested with 5U of HpaI (New England Biolabs) for 2h at 37 C. The fragments were purified using Qiaquick PCR columns (Qiagen), analyzed on an ABI 3130xL genetic analyzer (Applied Biosystems) with peak positions identified by using a set of X-rhodamine (ROX)-labeled MapMarker1000 molecular weight standards (BioVentures). The raw capillary electrophoresis data was processed using Attagraph software (Attagene).

Test [6] concerns the target human Thyroid hormone Receptor beta (TRb), THRB (gene 7068) (UniProt P10828). The test can be described thus: ATG_hTRb_XSP2: Attagene TRANS-FACTORIAL Multi-Species (XSP2) HepG2 Assay for human Thyroid hormone Receptor beta (TRb) (AID 2283840).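 Further: actives raise reporter mRNA so potency reflects agonist-like gain of signal.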 An outline of the steps: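 In this cell-based multiplex, HepG2 liver cells carrying transfected GAL4-UAS reporter constructs are exposed to chemical for 24 hours, then reporter transcripts are measured by RT-PCR with capillary electrophoresis, scored as gain of signal against DMSO.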

Test [7] can be described thus: CEETOX_H295R_11DCORT_noMTC: CeeTox H295R High-throughput Steroidogenesis Assay for 11-Deoxycortisol (11DCORT), maximum tolerated concentration (MTC) filtered results only (AID 2283911; active means hit-call score of the fitted dose curve at least 0.9, where 1 is the maximum; inactive means score below 0.9). As to conditions: actives raise or lower the signal. An outline of the steps:
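Readout is 11-deoxycortisol in culture medium by reverse-phase HPLC with MS/MS, after 48 h chemical treatment of forskolin-primed H295R cells. Values are relative to DMSO and unfiltered for cytotoxicity.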

Test [8] in a line: CEETOX_H295R_CORTISOL_noMTC: CeeTox H295R High-throughput Steroidogenesis Assay for Cortisol, maximum tolerated concentration (MTC) filtered results only (AID 2283916; active means hit-call score of the fitted dose curve at least 0.9, where 1 is the maximum; inactive means score below 0.9). As to conditions: actives raise or lower the signal. An outline of the steps: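 H295R human adrenal cells prestimulated 48 h with 10 uM forskolin, then exposed 48 h to chemical in 0.1% DMSO; cortisol in medium quantified by HPLC-MS/MS; bidirectional fit vs DMSO baseline, concentrations not MTT-filtered for MTC.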

The nature of test [9]: CEETOX_H295R_ANDR_noMTC: CeeTox H295R High-throughput Steroidogenesis Assay for Androstenedione (ANDR), maximum tolerated concentration (MTC) filtered results only (AID 2283915; active means hit-call score of the fitted dose curve at least 0.9, where 1 is the maximum; inactive means score below 0.9). The conditions noted are these: actives raise or lower the signal. As for the experimental part:
CEETOX_H295R is a cell-based, multiplexed-readout assay that uses H295R, a human adrenal gland cell line, with measurements taken at 48 hours after chemical dosing in a 96-well plate.CEETOX_H295R_ANDR_noMTC is one of 12 assay component(s) measured or calculated from the CEETOX_H295R assay (11 hormones and 1 viability assay). It is designed to make measurements of hormone induction, a form of inducible reporter, as detected with absorbance signals by HPLC-MS-MS technology. The concentrations for these components have not been pre-filtered for the maximum tolerated concentration (MTC) based on the MTT assay (_noMTC).Data from the assay component CEETOX_H295R_ANDR_noMTC was analyzed into 1 assay endpoint. This assay endpoint, CEETOX_H295R_ANDR_noMTC, was analyzed with bidirectional fitting relative to DMSO as the negative control and baseline of activity. […]
Cell culture and media preparation procedures were conducted in accordance with OECD Test No. 456 guidelines, with minor modifications. […] For steroid quantification, media samples were shipped to OpAns, LLC (Durham, NC) on dry ice, and samples were thawed to room temperature prior to liquid-liquid extraction. […] Steroid hormones were separated by HPLC, eluted using a reverse phase C18 gradient with electrospray positive ionization, followed by quantification by tandem mass spectrometry (MS/MS). […]

Chain of human Thyroid hormone Receptor beta (TRb), THRB (gene 7068) (P10828 whole entry, looked up, the tested form may be a part): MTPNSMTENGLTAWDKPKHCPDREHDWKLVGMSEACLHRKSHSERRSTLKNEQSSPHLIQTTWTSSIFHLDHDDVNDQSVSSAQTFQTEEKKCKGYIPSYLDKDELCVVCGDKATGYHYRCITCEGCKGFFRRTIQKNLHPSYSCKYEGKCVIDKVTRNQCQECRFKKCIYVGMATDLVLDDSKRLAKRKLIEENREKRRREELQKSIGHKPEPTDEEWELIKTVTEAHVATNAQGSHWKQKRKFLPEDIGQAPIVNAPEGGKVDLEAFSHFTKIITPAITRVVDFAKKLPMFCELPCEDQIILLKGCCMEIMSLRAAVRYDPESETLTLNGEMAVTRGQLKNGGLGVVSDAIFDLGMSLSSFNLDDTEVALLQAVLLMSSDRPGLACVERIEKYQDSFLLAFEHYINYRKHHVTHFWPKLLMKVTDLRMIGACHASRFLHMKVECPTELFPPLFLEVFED

Consider `CCCCCc1ccc(N)cc1`, for which the compound was called inactive in test [1]. Also, the AC50 in test [2] was 12.4 µM (active).

Regarding `O=C(Nc1ccc(Cl)cc1)Nc1ccc(Cl)c(Cl)c1`, in test [3], the result was inactive.

As to `CC(C)(c1cc(Br)c(O)c(Br)c1)c1cc(Br)c(O)c(Br)c1`, the compound was classed as inactive in [4] and in [6]. In addition, the figures for the AC50 in test [5] and in test [3] were 5.76 µM (active) and 82.4 µM (active), respectively.

As to `CCCCCCCCCCCC[N+](C)(C)C`, the result in test [3] was inactive.

On to `CC(C)(C)c1cc(/C=C2\SC(N)=NC2=O)cc(C(C)(C)C)c1O`, for which the result in test [3] was inactive.

For `Clc1ccccc1C(c1ccccc1)(c1ccccc1)n1ccnc1`, the AC50 in test [3] was 50 µM (active).

Regarding `CN1C(=O)N(c2ccccc2Br)Cc2cnc(Nc3ccc4c(c3)OCC(CO)O4)nc21` (stereo unspecified), the result in [3] was inactive.

As to `NC(=O)c1nc(-c2cccc(-c3cc(F)ccc3OCC(F)(F)C(F)(F)F)c2)n[nH]1`, in test [3], the AC50 was 50 µM (active).

For `O=C(O)Cc1cc(I)c(Oc2ccc(O)c(I)c2)c(I)c1`, the AC50 in test [5] is 0.519 nM (active) and 0.826 nM (active); in [3] it was 88.5 µM (active).

With `O=c1[nH]sc2ccccc12`, in test [3], the outcome was inactive.

In the case of `CC/C(=C(/CC)c1ccc(O)cc1)c1ccc(O)cc1`, the outcome in test [3] was inactive. For the same compound, the half-maximal activity concentration (AC50) in test [7] was 45 µM (active); in test [8], 34.8 µM (active).

On to `O=C(O)c1ccccc1C(=O)OCc1ccccc1`, for which the result in test [7], in test [1], in test [2], in test [9] and in test [8] was inactive.

In the case of `CN(C[C@@H](CC[N+]12CCC(C3CCCCC3)(CC1)CC2)c1ccc(Cl)c(Cl)c1)C(=O)c1cc(C(F)(F)F)cc(C(F)(F)F)c1`, in test [3], the half-maximal activity concentration (AC50) was 66.3 µM (active).

For `CCCCCCCCOC(=O)c1cc(O)c(O)c(O)c1`, the outcome in test [3] was inactive.

For `CC(C)(O)c1ccc(CNC(=O)c2cccnc2Oc2ccc3nonc3c2)cc1`, the call in test [7], in test [1] and in [2] was inactive. Moreover, the AC50 in [8] was 61.8 µM (active).

`CC(=O)N1CCN(c2ccc(OC[C@H]3CO[C@](Cn4ccnc4)(c4ccc(Cl)cc4Cl)O3)cc2)CC1`: the concentration at half-maximal activity (AC50) in [3] is 50 µM (active).

On to `CC(C)(C)c1csc(-c2cc3cc(OCc4ccccc4CC(=O)O)ccc3o2)n1`, for which the AC50 in test [3] was 50 µM (active).

Usually AC50 stands for the concentration giving half of the maximal activity seen.
